Most compounds without a hit are left out; they make up all but 3.7% or so of the library.
Anthrax LF prot: Bacillus anthracis LF protease inhibitors, primary screen, biochemical, multiplex microsphere, MLPCN library. Lethal factor (Bacillus anthracis), P15917. multiplex microsphere protease cleavage assay. inhibition, % at 10 µM. 0.12% of 360,000 active. AID 588501, 2011; also: plate controls were buffer without enzyme for full effect and enzyme alone for no effect
Target sequence (P15917 whole entry, looked up): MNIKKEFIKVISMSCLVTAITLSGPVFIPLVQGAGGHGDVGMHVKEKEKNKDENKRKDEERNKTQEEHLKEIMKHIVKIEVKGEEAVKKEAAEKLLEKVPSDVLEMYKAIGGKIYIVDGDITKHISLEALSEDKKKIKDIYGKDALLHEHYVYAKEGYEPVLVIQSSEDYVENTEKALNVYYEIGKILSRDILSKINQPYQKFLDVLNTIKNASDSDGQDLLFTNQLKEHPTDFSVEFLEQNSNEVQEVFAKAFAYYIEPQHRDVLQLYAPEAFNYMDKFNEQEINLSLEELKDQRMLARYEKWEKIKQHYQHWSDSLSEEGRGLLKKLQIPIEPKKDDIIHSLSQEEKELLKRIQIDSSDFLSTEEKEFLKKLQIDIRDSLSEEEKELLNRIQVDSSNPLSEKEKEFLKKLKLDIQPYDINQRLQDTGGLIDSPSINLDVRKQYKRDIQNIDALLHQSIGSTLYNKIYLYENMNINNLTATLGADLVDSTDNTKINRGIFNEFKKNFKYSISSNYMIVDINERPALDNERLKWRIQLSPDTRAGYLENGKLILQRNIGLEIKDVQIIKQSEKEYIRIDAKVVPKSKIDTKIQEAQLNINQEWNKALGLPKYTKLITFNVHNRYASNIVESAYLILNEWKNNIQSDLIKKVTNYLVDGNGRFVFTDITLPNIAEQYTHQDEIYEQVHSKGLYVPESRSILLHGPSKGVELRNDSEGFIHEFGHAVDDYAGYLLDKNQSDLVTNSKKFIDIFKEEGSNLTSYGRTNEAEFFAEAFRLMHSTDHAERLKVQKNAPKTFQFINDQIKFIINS
BoNT-F LC inh: BoNT/F light chain protease inhibitors, primary screen, biochemical, flow cytometry, MLPCN library; Botulinum neurotoxin type F light chain protease (Clostridium botulinum); Multiplex microsphere protease cleavage assay; inhibition, % at 10 µM; 0.22% of 360,000 active; AID 588497, 2011; in the data active = inhibition above about 35%, passing the limit was not always enough; inconclusive = no clear call, values can overlap the other calls; also: plate controls were buffer without enzyme for full effect and enzyme alone for no effect
Bead autofluor: flagged as autofluorescent in microsphere protease counterscreen; 3.1% of 360,000 active; fluorescence intensity (test concentration not listed); compound autofluorescence counterscreen, microsphere flow cytometry; hits give high values; in the data active = fluorescence intensity above about 16000; inconclusive = no clear call, values can overlap the other calls
BoNT A protease: BoNT/A light chain protease inhibitors, primary screen, biochemical, flow cytometry, MLPCN library. multiplex microsphere protease substrate cleavage. 0.17% of 360,000 active. Botulinum neurotoxin type A light chain protease (Clostridium botulinum A str. ATCC 3502). AID 588499, 2011. inhibition, % at 10 µM; also: plate controls were buffer without enzyme for full effect and enzyme alone for no effect
MazF activator: activators of E. coli MazEF toxin-antitoxin RNase, primary screen, biochemical, fluorescence, uHTS; FAM/BHQ RNA-DNA oligo cleavage fluorescence, 5 h; activation, % at 20 µM; 0.32% of 350,000 active; AID 504720, 2011; Endoribonuclease toxin MazF (Escherichia coli (strain K12)), P0AE70; in the data active = activation above about 50%
An asterisk follows results filed as active; i = inactive; ? = inconclusive; nt = not tested or not shown. Rule as the data show it, unless noted: active = inhibition above about 30%; inconclusive = no clear call, values can overlap the other calls; inactive = below that.

SMILES	Anthrax LF prot	BoNT-F LC inh	Bead autofluor	BoNT A protease	MazF activator
CCn1c(O)c(/C=N/N=C/c2ccccc2)c2ccc(C3=NNC(=O)CC3)cc21	-2	0	22930*	2	747*
CCCCCc1nnc(NC(=O)c2ccc3nc[nH]c3c2)s1	-4	-4	2909	0	4
O=C(NC1CCCC1)C(c1ccccn1)N(C(=O)c1csnn1)C1CCCCC1 (centres undefined)	-3	-9	3284	0	4
CCOC(=O)N1CCN(C(=O)c2ccccc2N(C)S(C)(=O)=O)CC1	-4	-4	16798*	-2	1
CCOC(=O)/C=C1\CC(=O)Nc2nonc2N1	1	1	22714*	1	9
Cc1[nH]c2ccccc2c1C(=O)COC(=O)c1nccnc1N	1	11	4822	3	-1
COc1ccc(CCNC(=O)c2cc(-c3cc(C)c(C)cc3O)n[nH]2)cc1OC	-2	0	22479*	0	0
O=C1N=C(N2CCOCC2)S/C1=C\c1ccc(-c2ccccc2Cl)o1	-2	12	8595	2	61*
O=C(C1CCCCN1S(=O)(=O)c1ccccc1)N1CCN(C(c2ccccc2)c2ccccc2)CC1 (centres undefined)	-4	-1	20580*	-1	-2
O=[N+]([O-])c1cc2c(cc1C=Nc1ccccc1)OCO2	-4	1	3808	1	7
Cc1cc(NS(=O)(=O)c2ccc(NC(=O)c3oc4ccccc4c3C)cc2)no1	3	-1	22342*	0	-10
Oc1[nH]c2ccccc2c1N=Nc1ccccc1	0	0	4650	0	158*
Cc1nn(Cc2c(F)c(F)c(F)c(F)c2F)c(C)c1NC(=O)c1nn(C)cc1Br	2	2	5370	0	3
Nc1ccccc1-c1nnn(CC(=O)Nc2ccc3c(c2)OCCO3)n1	0	-2	5856	2	-17
COc1ccc(CC(=O)Nc2nc(OCC(F)(F)F)cnc2-c2ccc(Cl)cc2Cl)cc1	1	-15	3305	-1	nt
COc1ccc(C(O)c2nc(-c3ccc4ccccc4c3)cs2)cc1 (centres undefined)	-3	-2	3726	0	nt
Cn1c(SCC(=O)N2CCN(c3ccccc3)CC2)nnc1-c1ccco1	-2	0	20444*	0	8
COc1cc(OC)c(-c2nc3cnccc3n2C)cc1OC	-1	-5	16895*	?	3
O=c1c2ccccc2sn1-c1cc(S(=O)(=O)N2CCOCC2)ccc1N1CCOCC1	1	23	9835	83*	-1
CCCS(=O)(=O)Nc1ccc(N2CCCCC2)c(S(=O)(=O)Nc2ccccc2OC)c1	-3	-12	7632	-8	-6
COc1ccc(/C=N/NC(=O)CSCC(=O)Nc2ccccc2)cc1OC	-14	12	19130*	?	0
Cc1ccc(NC(=O)N(Cc2cccnc2)Cc2ccco2)cc1C	-7	-4	23168*	-3	0
O=C(COC(=O)c1n[nH]c2ccccc12)NC(=O)NC1CCCC1	-2	-5	2964	0	-3
CN(C)C(=O)CSc1nnc(CCCCCNC(=O)OC(C)(C)C)o1	?	?	?	?	0
COc1ccc(F)cc1-c1cc(NC=O)c2ncc(-c3cccc(C(F)(F)F)c3)n2c1	-3	2	2908	0	nt
SMILES	Anthrax LF prot	BoNT-F LC inh	Bead autofluor	BoNT A protease	MazF activator
O=C(Nc1ccc2c(c1)OCO2)C1(S(=O)(=O)c2ccc(Cl)cc2)CC1	-3	-8	24545*	-3	2
O=C(COc1ccc2c3c(c(=O)oc2c1)CCC3)c1ccc2c(c1)OCO2	10	-4	5481	0	125*
CC(OC(=O)c1nc(Cl)ccc1Cl)C(=O)NCc1ccccc1 (centres undefined)	-2	-8	4291	0	-1
O=S(=O)(Nc1cccc(-c2ccc(N3CCCCCC3)nn2)c1)c1ccc(F)cc1	0	-1	6208	0	18
C=CCn1c(CNC(=O)c2ccco2)nnc1SCC(=O)Nc1cccc(F)c1	-7	-6	4602	-1	9
O=C(NCCCN1CCc2ccccc2C1)Nc1ccc(Cl)cc1	-1	-6	22133*	-4	-6
CCOC(=O)c1c(-n2c(C)cc(/C=C3/C(=O)NC(=O)N(CC)C3=O)c2C)sc2c1CCCC2	-5	7	3493	1	-13
O=C1N/C(=N\N=C\c2ccc3ncccc3c2)SC1Cc1ccc(SC(F)F)cc1 (centres undefined)	1	4	20635*	?	-5
CCOC(=O)N1CCN(c2cc(N)c([N+](=O)[O-])cc2F)CC1	0	0	20374*	1	-9
COc1ccc([C@H]2CC(=O)C[C@@H](CCn3cc(C)nn3)O2)cc1	-5	-6	6069	0	nt
O=C(C1CCCCC1)N1C[C@@H](O)[C@H](n2cc(-c3ccc(F)cc3)nn2)C[C@@H]1c1ccccc1	-1	1	2876	0	-2
COC(=O)CNC(=O)COc1ccccc1	2	1	2518	0	-6
Cc1ccc(Nc2nc(N)nc(CN3CCN(C)CC3)n2)cc1	-1	-5	3047	0	4
CCOC(=O)c1c(N)nn(C(=O)C(C)C)c1-c1ccc(OC)cc1	-2	1	16326*	0	-3
O=C(COC(=O)CCc1ccc(S(=O)(=O)N2CCOCC2)cc1)Nc1ncc(C(F)(F)F)cc1Cl	0	-9	25667*	-5	-1
COc1ccc(Cl)cc1C(=O)Nc1cccnc1Cl	-12	?	4172	-3	-40
CCc1ccccc1N1CSC2=C(C#N)C(c3cc(OC)c(OC)cc3OC)CC(=O)N2C1 (centres undefined)	-1	10	5398	3	3
CC(CCc1ccccc1)C(=O)NO (centres undefined)	1	2	23384*	0	-2
CC(C)NC(=S)N/N=C1\CCCCC1C1CCCCC1 (centres undefined)	0	1	22179*	?	1
Cn1ccsc1=NC(=O)c1ccc(S(=O)(=O)C(F)F)cc1	-2	-3	5447	1	19
COc1cccc(-c2cnc(C(O)c3ccc(-c4ccccc4)cc3)[nH]2)c1 (centres undefined)	-6	-8	4023	0	nt
CC(=O)Nc1ccc(S(=O)(=O)NCC(=O)Nc2ccc3c(c2)OCO3)cc1	-9	-1	3824	0	10
CC(=O)c1c(C(C)=O)c(C)n(-c2ccc(C(=O)O)cc2)c1C	-1	-8	2943	0	5
